# Test system: Sonic hedgehog protein (Shh)
# Assay: Sonic hedgehog microarray binding compounds – biochemical, small-molecule microarray, 635/667 nm fluorescence, primary screen (AID 1151);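 further: Shh protein binding to compounds spotted on small-molecule microarray slides; score combines spot fluorescence intensity with signal-to-noise across triplicate slides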
# Settings: 635 nm fluorescence, higher = more signal
row,Compound,composite z-score
1,CN(C)C(=O)[C@]1(Cc2ccccc2N=[N+]=[N-])N=C(c2ccc(OCCCO)cc2)O[C@@H]1c1ccccc1,0.0763
2,CCCCCC1=C2CNC(CCC)(C(=O)OC)C=C2C(C)C1=O (stereo not given),0.368
3,COCCOC(=O)N1C(=O)[C@@]2(c3cc(C#CCCO)ccc31)[C@H](C(=O)N1CCc3cc(OC)c(OC)cc3C1)[C@H]1C(=O)O[C@H](c3ccccc3)[C@H](c3ccccc3)N1[C@@H]2c1ccc(O)cc1,0.918
4,O=C(NCc1ccccc1)[C@@]1(Cc2ccccc2)N=C(c2ccc(OCCCO)cc2)O[C@H]1c1ccccc1,-0.183
5,CC(C)c1ccc(NN2C(C(O)c3cc(C(F)(F)F)cc(C(F)(F)F)c3)C=CC3C(=O)N(c4ccccc4)C(=O)C32)cc1 (stereo not given),-0.254
6,CN1C(=O)[C@]2(Cc3ccccc3)N=C(c3ccc(OCCCO)cc3)O[C@@H]2c2ccccc21,1.15
7,CC(C)(C)OC(=O)CC[C@]1(C(=O)NCC(O)CO)COC(c2ccc(OCCCO)cc2)=N1 (stereo not given in full),-1.31
8,CCOC(=O)C[C@H]1[C@H](OC(=O)c2cc3ccccc3oc2=O)[C@@H](NC(=O)Cc2ccc(OC)cc2)c2cc(OCCCO)ccc2N1C(=O)c1ccccc1,0.189
9,COc1ccc(CCNC(=O)[C@@]2(Sc3ccc(C)cc3)CC(=O)N(C3CCCCC3)[C@@H]2c2ccc(CO)cc2I)cc1,0.855
10,COc1ccc(C(=O)O[C@H]2CC[C@]3(C)C4=C(CCC3C2(C)C)[C@]2(C)CC[C@H]([C@H](C)CCCC(C)C)[C@@]2(C)CC4)cc1 (stereo not given in full),1
11,CCOC(=O)C[C@H]1[C@H](OC(=O)Cc2ccc3c(c2)OCO3)[C@@H](NC(=O)c2ccc3ccccc3c2)c2cc(OCCCO)ccc2N1C(=O)c1ccccc1,0.601
12,CCN(CC)c1ccc(N2CC=CC34O[C@@H]5/C=C\CCCOC(=O)C5[C@H]3C(=O)N(CCO)[C@@H]4C2=O)cc1 (stereo not given in full),0.0512
13,C=CCNC(=O)[C@@H]1[C@H]2C(=O)O[C@H](c3ccccc3)[C@H](c3ccccc3)N2[C@H](c2ccccc2OCCO)[C@@]12C(=O)N(C(=O)OCCOC)c1ccc(C#CCNC(N)=O)cc12,1.53
14,O=C1C[C@]2(c3ccc([N+](=O)[O-])cc3)C(=O)N(CCN3CCOCC3)c3cc(CO)ccc3[C@H]2N1C1CCCCC1,-0.132
15,CN1C(=O)C2C=CC(C(O)C3CC=CCC3)N(NC(=O)OC(C)(C)C)C2C1=O (stereo not given),0.737
16,COCCCNC(=O)C1N=C(c2ccc(OCCCO)cc2)N(c2ccccc2)O1 (stereo not given),0.264
17,C=C(COC)/C(=C/C[C@H](OC(=O)c1ccncc1)c1ccc(OCCO)cc1)c1cnc2ccccc2c1,2.11
18,C=CC[C@@]1(C(=O)N(C)C)N=C(c2ccc(OCCCO)cc2)O[C@@H]1c1ccccc1N=[N+]=[N-],0.264

row,Compound,composite z-score
1,C=CCOC(=O)[C@H]1[C@@H]2C(=O)O[C@@H](c3ccccc3)[C@@H](c3ccccc3)N2[C@@H](c2ccc(OCCOC(=O)[C@@H]3C[C@@H]4C(=O)N[C@@H](CCCC[N+](C)(C)C)C(=O)N4[C@@H]3c3ccc(O)cc3)cc2)[C@]12C(=O)Nc1ccccc12,2.06
2,O=C1NC(=O)C2C1C=CC(C(O)c1cccc3ccccc13)N2Nc1ccccn1 (stereo not given),-0.516
3,COc1ccc(C(=O)Nc2cccc(CN3C(=O)[C@]4(O[C@H](CCO)[C@@H]([Si](C)(C)c5ccc(OC)cc5)[C@@H]4C)c4ccccc43)c2)cc1,1.83
4,COC(=O)c1c(CC[C@@H](CO)NC(=O)N2CCC[C@H]2Cn2cc(-c3ccccn3)nn2)oc(C(C)=O)c1C(=O)OC,0.515
5,C=CCN1C(=O)[C@]2(O[C@H](CCO)[C@@H]([Si](C)(C)c3ccc(OC)cc3)[C@@H]2C)c2cc(N3C(=O)c4cccc5cccc3c45)ccc21,1.84
6,O=C(NCc1ccccc1)[C@@]1(CCS(=O)(=O)c2ccccc2)N=C(c2ccc(OCCCO)cc2)O[C@H]1c1ccccc1,-0.756
7,CC(C)C(=C=CC[C@@H](O)c1ccccc1OCCO)CCO,0.575
8,O=C(NCC(F)(F)F)[C@@H]1c2ccccc2C(=O)N(C2CCCCC2)[C@H]1c1ccc(CO)cc1,-0.376
9,CN1C(=O)C2C=CC(C(O)c3cccs3)N(Nc3ccccc3)C2C1=O (stereo not given),0.251
10,COc1cc2c(cc1O)C(C1CC1)N(Cc1cc3c(cc1Br)OCO3)CC2 (stereo not given),-1.09
11,COCCOC(=O)N1C(=O)[C@@]2(c3cc(C#CCCO)ccc31)[C@H](c1ccc(OCCO)cc1)N1[C@H](c3ccccc3)[C@H](c3ccccc3)OC(=O)[C@H]1[C@@H]2C(=O)N1CCN(c2ncccn2)CC1,1.43
12,O=C1O[C@H](c2ccccc2)[C@H](c2ccccc2)N2[C@H]1[C@@H](C(=O)NC[C@H](O)c1ccccc1)[C@]1(C(=O)Nc3ccccc31)[C@H]2c1ccc(OCCO)cc1,0.297
13,O=C1c2ccccc2[C@](Cc2ccccc2I)(C(=O)NC2CC2)[C@H](c2ccc(CO)cc2)N1C1CCCCC1,1.06
14,CC(=O)NCCCC[C@@H]1NC(=O)[C@@H]2C[C@H](C(=O)NCCCCCCNC(=O)CS)[C@H](c3cccc(OCCO)c3)N2C1=O,1.63
15,COCCOC(=O)N1C(=O)[C@@]2(c3cc(C#CC4=CCCCC4)ccc31)[C@H](C(=O)N1CCc3cc(OC)c(OC)cc3C1)[C@H]1C(=O)O[C@H](c3ccccc3)[C@H](c3ccccc3)N1[C@@H]2c1ccc(OCCO)cc1,1.38
16,COCCOC(=O)N1C(=O)[C@@]2(c3cc(C#CC4=CCCCC4)ccc31)[C@H](C(=O)Nc1nc3ccccc3s1)[C@H]1C(=O)O[C@H](c3ccccc3)[C@H](c3ccccc3)N1[C@@H]2c1ccccc1OCCO,1.49
17,COc1ccc(C(O)C2C=CC3C(=O)N(c4ccccc4)C(=O)C3N2Nc2ccc(C(C)C)cc2)cc1OCc1ccccc1 (stereo not given),0.55
